Assay outcomes deposited in PubChem by The Scripps Research Institute Molecular Screening Center.
A selection: hits, their analogues and other compounds. The true share with any hit is near 5.7%.
AHR act: activates the human aryl hydrocarbon receptor; AHR-responsive luciferase reporter cells, luminescence; activation, % at 5 µM; 320,000 compounds, 2.5% hits; AID 2796; in the data active means activation above about 47%;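 further: 0% = vehicle wells and 100% = reference agonist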
Target sequence (P35869 whole entry, looked up): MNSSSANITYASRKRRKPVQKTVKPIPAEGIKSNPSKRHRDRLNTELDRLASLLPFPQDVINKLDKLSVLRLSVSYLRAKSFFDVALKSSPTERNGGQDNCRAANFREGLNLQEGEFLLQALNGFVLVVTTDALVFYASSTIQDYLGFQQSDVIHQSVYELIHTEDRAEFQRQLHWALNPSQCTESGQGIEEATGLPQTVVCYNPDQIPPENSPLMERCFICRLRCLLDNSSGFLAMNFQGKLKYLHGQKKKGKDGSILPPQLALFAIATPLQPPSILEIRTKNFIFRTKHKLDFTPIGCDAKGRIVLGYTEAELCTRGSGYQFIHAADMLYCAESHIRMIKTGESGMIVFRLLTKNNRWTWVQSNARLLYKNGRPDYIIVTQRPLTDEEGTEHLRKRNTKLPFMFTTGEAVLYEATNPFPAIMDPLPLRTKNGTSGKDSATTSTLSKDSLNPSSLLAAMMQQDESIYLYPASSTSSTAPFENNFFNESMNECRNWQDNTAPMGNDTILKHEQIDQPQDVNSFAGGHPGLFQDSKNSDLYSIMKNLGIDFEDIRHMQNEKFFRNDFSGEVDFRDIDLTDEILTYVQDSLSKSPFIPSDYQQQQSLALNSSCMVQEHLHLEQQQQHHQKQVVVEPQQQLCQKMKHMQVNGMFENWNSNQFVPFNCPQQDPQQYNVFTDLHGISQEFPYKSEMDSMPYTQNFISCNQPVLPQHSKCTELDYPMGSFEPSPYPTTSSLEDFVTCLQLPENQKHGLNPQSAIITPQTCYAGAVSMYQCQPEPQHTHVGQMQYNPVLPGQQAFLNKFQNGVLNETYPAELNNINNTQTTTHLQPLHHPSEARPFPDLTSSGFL
hgDAF12 agonist: hgDAF-12 agonism, primary luciferase screen; HEK293 GAL4-hgDAF12 UAS-luciferase reporter, agonist luminescence; normalized to butyrate control; activation, % at 6.8 µM; 370,000 compounds, 1.8% hits;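 active means activation above a cutoff set at the mean of all screened compounds plus 3 SD, cut at about 10% in these data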;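 further: 0% = DMSO wells and 100% = sodium butyrate wells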
DAX1 inh-1: blocks DAX1 repression of SF-1 activated StAR promoter; HEK293T StAR-luciferase reporter, SF-1/DAX-1 repression relief; inhibition, % at 6.8 µM; 370,000 compounds, 1.1% hits;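 active means inhibition above the mean over all tested compounds plus 3 SD, cut at about 3.6% in these data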;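 further: 0% = DAX-1 cells with DMSO and 100% = cells lacking DAX-1 with DMSO; higher inhibition means more luminescence from relief of DAX-1 repression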
ssDAF12 agonist: S. stercoralis DAF-12 activation, primary screen. HEK293 ssDAF-12/GRIP1 lit1-tk-luc reporter, luminescence; % of 3 µM dafachronic acid response. activation, % at 6.8 µM. 370,000 compounds, 1% hits. AID 652126;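 active means activation above the mean over all tested compounds plus 3 SD, cut at about 0.9% in these data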;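 further: 0% = DMSO-only wells and 100% = 3 µM delta7-dafachronic acid wells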
hcDAF-12 act: H. contortus DAF-12 activation, primary screen; HEK293 hcDAF-12 lit1-tk-luc reporter, luminescence; 0% DMSO, 100% Δ7-dafachronic acid; activation, % at 6.8 µM; 370,000 compounds, 1.4% hits;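 active means activation above the mean of all tested compounds plus 3 SD, cut at about 5.5% in these data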;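 further: 100% = response to 3 µM Δ7-dafachronic acid high control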
DAX1 inh-2: inhibits human nuclear receptor DAX1. inhibition, % at 6.75 µM. HEK293 Gal4-DAX1 luciferase reporter, luminescence. P51843. 340,000 compounds, 0.99% hits. AID 504766;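 active means inhibition above the mean over all tested compounds plus 3 SD, cut at about 4.2% in these data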;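 further: 0% = DAX1-transfected cells with DMSO and 100% = empty-vector control cells with DMSO; inhibition shows as a rise in luminescence from relieved DAX1 repression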
DAX1 inh confirm: confirmation of human DAX1 (NR0B1) inhibitors. shares compounds with DAX1 inh-1. HEK293T StAR-promoter luciferase reporter, SF-1/DAX-1 repression. inhibition, % at 6.8 µM. 2,400 compounds, 87% hits;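 active means inhibition above the average of every tested compound plus 3 SD, cut at about 3.8% in these data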;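 further: 0% = DAX-1 cells with DMSO and 100% = no DAX-1 control cells with DMSO; active compounds raise luminescence by relieving repression of the StAR reporter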
SF1 mutant ctr: nonselective inhibitor or artifact in SF-1 mutant DAX1 counter-screen. HEK293 StAR-luciferase, SF-1 AF2 mutant, luminescence. 2,400 compounds, 78% hits. shares compounds with DAX1 inh-1. inhibition, % at 6.8 µM;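 active means inhibition above the mean of all tested compounds plus 3 SD, cut at about 3% in these data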;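 further: 0% = DAX-1 transfected cells with DMSO and 100% = cells without DAX-1 with DMSO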
Numbers without * were called inactive; x = no result shown.

SMILES	AHR act	hgDAF12 agonist	DAX1 inh-1	ssDAF12 agonist	hcDAF-12 act	DAX1 inh-2	DAX1 inh confirm	SF1 mutant ctr
Cc1ccc(C(=O)c2coc3ccc(OCC(=O)O)cc23)cc1	-1	1	0	-1	2	0	x	x
CC(C)(C)NC(=O)CN(C(=O)CNS(=O)(=O)c1ccc(Cl)cc1)c1ccc2c(c1)OCCO2	3	1	0	-1	2	-1	x	x
O=P(c1ccccc1)(c1ccccc1)c1cnc2ccccn12	x	-1	x	-1	-2	x	x	x
COc1ccc(C(CNC(=O)c2ccc(C)c(S(=O)(=O)Nc3ccccc3OC)c2)N2CCCC2)cc1 (stereo not drawn)	7	3	5.3*	-1	2	1	6.2*	5.3*
Cc1cc(NC(=O)c2cccc(COc3ccc(Br)cc3)c2)no1	-13	12*	4.5*	0	4	-3	4.0*	4.6*
Cc1ccc(NC(=O)COC(=O)c2ccc(-n3cccn3)cc2)cc1C	1	1	-1	0	-2	3	x	x
CN(Cc1cn(Cc2ccccc2)nn1)S(=O)(=O)c1ccc(F)cc1Br	x	3	0	-1	4	x	x	x
CC1C(C(=O)Nc2ccccc2)CCCC1(C)C(=O)O (stereo not drawn)	2	-1	0	-1	-1	0	x	x
O=C(c1ccc(-c2ccccc2Cl)o1)N1CCCCCCC1	x	11*	5.4*	0	2	4	8.4*	6.1*
COc1ccc(-n2nnnc2-c2cnc3cc4c(cc3c2C)OCO4)cc1	3	1	-1	-1	-2	0	x	x
Cn1c(SCC(=O)c2ccccc2)ncc(C(=O)Nc2ccccc2)c1=O	34	4	2	1	2	0	x	x
Cc1cc(C)cc(C(=O)OCC(=O)NC(=O)NC2CCCC2)c1	0	-3	-2	-1	-1	0	x	x
O=C(N/N=C/c1cccc2ccccc12)c1cccc(F)c1	33	8	5.1*	0	3	0	2	2
COC(=O)c1ccccc1-n1cccc1C(=O)NP(=O)(N1CCOCC1)N1CCOCC1	0	-3	0	-1	-1	0	x	x
COc1ccc(C(NC(=O)C2CCN(CCOc3ccc(Cl)cc3Cl)CC2)c2cccs2)cc1 (stereo not drawn)	x	0	-1	-1	-1	x	x	x
CCN(CCn1cccn1)C(=O)c1cc(COc2ccccc2SC)on1	x	10	4.6*	0	1	3	7.1*	5.4*
CCOC(=O)C1C(C(=O)OC)=C(C(=O)OC)c2ccccc2N1S(=O)(=O)C(F)(F)F (stereo not drawn)	x	0	-1	-1	0	-1	x	x
Cc1c(C(=O)OCC(C)C)[nH]c2c1C(=O)CC(c1ccco1)C2 (stereo not drawn)	1	-5	6.3*	-1	-2	-2	9.0*	-8
O=C(c1cc(-c2ccc(Cl)cc2Cl)on1)N1CCOCC1	-7	6	6.1*	0	4	-3	7.9*	2
Cc1cccc(C2=NN(c3ccc(Br)cc3)[C@@H](C(=O)N3CCOC3=O)[C@@H]2c2ccccc2)c1	x	x	x	x	x	0	x	x
CCN(CC)C(=O)c1ccc(Nc2nnc(-c3ccc(O)cc3)c3ccccc23)cc1	6	-3	-1	-1	-3	-2	x	x
COc1ccc(C(CNC(=O)c2oc3ccc(OC)cc3c2C)N2CCCC2)cc1 (stereo not drawn)	0	2	5.0*	-1	0	0	6.1*	4.2*
O=c1c(Br)c(N2CCCCC2)cnn1-c1ccccc1	1	13*	4.6*	-1	3	4.5*	10*	8.3*
COc1ccc([N+](=O)[O-])cc1NS(=O)(=O)c1cccc(C(=O)OC2CCOC2=O)c1 (stereo not drawn)	1	0	0	-1	1	1	x	x
Cc1ccc(NC(=O)CCc2c(C)nn(-c3ccc(N4CCCCC4)nn3)c2C)cc1F	7	11*	10*	0	1	0	8.2*	4.0*
SMILES	AHR act	hgDAF12 agonist	DAX1 inh-1	ssDAF12 agonist	hcDAF-12 act	DAX1 inh-2	DAX1 inh confirm	SF1 mutant ctr
C/C(CC(=O)NC1CCCC1)=N\NC(=O)c1ccc([N+](=O)[O-])c(Cl)c1	1	5	-1	-1	1	1	x	x
COc1ccc(-c2cc(=O)c3c(C)cc(O)cc3o2)cc1	x	12*	5.6*	1.8*	6.5*	2	13*	4.6*
O=c1cc(-c2ccccc2)oc2cc(O)c(O)c(O)c12	15	10	5.5*	-1	4	2	9.6*	5.1*
O=C(Nc1ccc(NC(=O)c2ccco2)nc1)c1ccccn1	-7	10	3	0	5	1	x	x
Cc1ccc(/C=N/NC(=O)CC2N=C(Cc3ccccc3)NNC2=O)cc1 (stereo not drawn)	41	0	0	-2	-1	0	x	x
Nc1c(C(=O)Nc2ccc3c(c2)OCCO3)nnn1Cc1cccc(Cl)c1	12	3	5.2*	-1	2	0	11*	4.3*
Cc1ccc2sc(-c3ccc(NC(=O)/C=C\C(=O)O)cc3)nc2c1	x	12*	5.3*	0	6.2*	-2	9.9*	6.5*
C[C@@H]1CN([C@H](C)CO)C(=O)CCCn2nncc2CO[C@@H]1CN(C)S(=O)(=O)c1ccc2c(c1)OCCCO2	x	3	4.8*	-1	2	1	2	2
COc1c(Cl)cc(Cl)cc1C(=O)Nc1ccc(CN2CCOCC2)cc1	x	0	0	-1	-2	0	x	x
COc1ccc(/C=C/c2c(-c3ccc(OC)cc3)sc3ccc(N4CCOCC4)cc23)cc1	25	x	x	x	x	3	x	x
O=C(Nc1ccc(S(=O)(=O)N2CCCCCC2)cc1)c1[nH]ncc1[N+](=O)[O-]	-9	5	7.0*	0	0	1	3	2
COc1ccc(C(=O)COC(=O)c2cccc(-n3cnnn3)c2)c(OC)c1	3	10	4.6*	-1	4	0	7.8*	4.4*
CCc1nc2ccc(C(=O)Nc3ccc(NC(C)=O)cc3)cn2c1N(C)C(=O)Cc1ccccc1	x	-10	-3	-2	-4	x	x	x
O=C(OCc1cc(=O)n2ccsc2n1)c1ccccc1O	0	7	1	0	1	3	x	x
CCOc1ccc(NS(=O)(=O)c2ccc(C(=O)NCC3(N4CCCCC4)CCCCC3)cc2)cc1	-1	2	4.5*	0	-1	1	11*	3.5*
Cn1c(=O)n(C)c2cc(N3CCOCC3)c(NC(=O)c3cccc(Cl)c3)cc21	5	0	-1	-1	-1	0	x	x
C=CCn1c(C)cc(C(=O)COc2ncnc3sccc23)c1C	6	11*	5.2*	0	6.3*	1	14*	6.5*
